# ± gives the standard deviation. The full ranking holds about 8,200 sequences; the median of “pre-steady-state target cleavage rate” is about 0.024, and the highest 2% start at about 1.3. This excerpt belongs to a sample that is enriched for the highest values.
# System: MIWI (PIWIL1) piRISC loaded with L1MC piRNA (30 nt)
# Experiment: pre-steady-state target cleavage rate (min^-1); MIWI and MILI are mouse PIWI proteins and EfPiwi is from a freshwater sponge; tags in brackets are library labels; higher = faster piRNA-guided slicing of the target
# Conditions: guide: L1MC piRNA 5'p-UAACUAAAUACUAUGCAAGCUGUAGGUCCU
# Description: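 Cleave-'n-Seq: a library of target RNAs (target site embedded in constant flanks, ACAGCATTCCGCGTTAGTGATATCCG... 5' flank; DNA-blocked outside the site) at 0.1 nM was incubated with 1 nM active mouse MILI or MIWI piRISC (synthetic 5'-monophosphorylated piRNA guide) with or without 500 nM mouse GTSF1 at 33 °C for 1 min to 16 h. Uncleaved targets were sequenced and normalised to non-target controls, and the pooled three trials were fitted to a burst-and-steady-state model to give the pre-steady-state cleavage rate (min^-1; k3 is constrained to at most 1e-4). Sequence is the target site only; target names encode pairing extent (gX:gY) and contiguous / 1-mismatch / 2-mismatch / bulge geometry. Fits with R² ≤ 0 are excluded.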
# [1] = auxiliary factor: 500 nM mouse GTSF1
# [2] = auxiliary factor: none (no GTSF1)
Sequence,pre-steady-state target cleavage rate [1],pre-steady-state target cleavage rate [2]
AGCACCUACAGCUUGCAUAGUAUUUAGUAA,0.974 ± 0.12,0.197 ± 0.062
AGGACCUAGUGCUUGCAUAGUAUUUAGUAA,0.457 ± 0.051,0.0314 ± 0.0063
UCCUGCUACAGCUUGCAUAGUGUUUAGUUA,0.648 ± 0.045,0.0278 ± 0.0045
UCGACCUACAGCUCUGCAUAGUAUUUAGUUA,1.32 ± 0.067,0.0476 ± 0.0099
UGGACCUACAGCUUCAUAGUAUUUAGUUA,1.36 ± 0.077,0.0221 ± 0.0047
UCCUGGAUCAGCUUGCAUAGUAUUUAGUUC [g2:g22:cont:t1C],1.14 ± 0.052,0.0609 ± 0.012
UCGACCUACAGGCUUGCAUAGUAUUUAGUUA,1.07 ± 0.045,0.07 ± 0.011
UGGAGCUACAGCUUGCAUAGUAUUUUGUUA,0.992 ± 0.05,0.0525 ± 0.0077
UCGACCAACAGCAUGCAUAGUAUUUAGUUA,1.33 ± 0.037,0.033 ± 0.0067
UCGACCUACAGCAUGCAUAGUAUUUAGUAA,0.99 ± 0.072,0.0189 ± 0.0064
UCCUGGAACAGGUAGCAUAGUAUUUAGUUA,0.266 ± 0.026,0.00407 ± 0.0017
UCCUGGUUCAGCUUGGAUAGUAUUUAGUUA,0.791 ± 0.063,0.0603 ± 0.014
AGGACCUACAACUUGCAUAGUAUUUAGUUA,1.08 ± 0.031,0.0712 ± 0.011
UCCUGGUACACCUUGCAUAGUUUUUAGUUA,0.0764 ± 0.027,0.0132 ± 0.0038
UCGACCUACACCUUGCAUAGUAUUUAGUUA,1.15 ± 0.046,0.0525 ± 0.008
UGGACCUAUCAGCUUGCAUAGUAUUUAGUUA,1.48 ± 0.086,0.074 ± 0.016
UCCACCUACAGCUUGCUUAGUUUUUAGUUA,0.175 ± 0.017,0.0103 ± 0.002
UCCUGGAUCAGCUUGCUUAGUUUUUAGUUA,0.0882 ± 0.01,0.0125 ± 0.0034
UGCACCUACAGCUAGCAUAGUAUUUAGUUA,1.22 ± 0.097,0.0194 ± 0.0043
UGGACCUACAGCUUGCAUAGUAUUUAGUUA [g2:g29:cont:t1A],1.61 ± 0.09,0.0718 ± 0.013
UCCACCUACAGCAAGCAUAGUAUUUAGAAA,0.243 ± 0.035,

Sequence,pre-steady-state target cleavage rate [1],pre-steady-state target cleavage rate [2]
AGGACCUACAGCUUGCUUAGUAUUUAGUAA,0.862 ± 0.079,0.0262 ± 0.0068
AGGACCCUACAGCUUGCAUAGUAUUUAGUUA,1.24 ± 0.083,0.0716 ± 0.012
UCGUCCUACAGCAUGCAUAGUAUUUAGUUA,1.26 ± 0.047,0.0282 ± 0.0049
UGCACCUACAGCUUGCAUAGUAUUUACUUA,0.46 ± 0.056,0.0724 ± 0.017
UCCUGCAUACAGCUUGCAUAGUAUUUAGUUA,1.63 ± 0.12,0.0686 ± 0.013
UCGACGAUCAGCUUGCAUAGUAUUUAGUUA,1.6 ± 0.047,0.0826 ± 0.017
AGAACCUACAGCUUGCAUAGUAUUUAGUUA,1.43 ± 0.047,0.0851 ± 0.013
UCCUGGAUGUCCUUGCAUACUAUUUAGUUA,0.0164 ± 0.0047,0.00616 ± 0.0016
UCCUGGUUCAGCUUGCAUAGUAUUUACUUA,0.18 ± 0.041,0.0237 ± 0.0048
UCGACAUACAGCUUGCAUAGUAUUUAGUUA,1.38 ± 0.043,0.071 ± 0.012
UCCUGGAACAUGCUUGCAUAGUAUUUAGUUA,0.696 ± 0.028,0.0566 ± 0.011
UCGACCUACAGGUUGCAUAGUAUUUACAAA,0.183 ± 0.026,
UCGACCUACAGCGUUGCAUAGUAUUUAGUUA,1.21 ± 0.073,0.0561 ± 0.01
UCCUGGAUGUCCAUGCAUAGUAAUUAGUUA,0.00537 ± 0.0047,
AGGAGCCUACAGCUUGCAUAGUAUUUAGUUA,1.4 ± 0.072,0.0847 ± 0.013
AGGACCUACUGCUUGCAUUGUAUUUAGUUA,0.892 ± 0.03,0.0384 ± 0.008
UGGACCUACAGGUUGCAUAGUAUAUAGUUA,0.549 ± 0.056,0.0198 ± 0.0053
UCCUGGUACAGCUUGCAAUGUAUUUAGAAA,0.0194 ± 0.0063,
UCGACCAACAGGUUGCAUAGUAUUUAGUUA,1.16 ± 0.049,0.0326 ± 0.006
UCCACCUACAGCUUGCUAUGUAUUUAGAAA,0.00878 ± 0.0045,
ACGACCUACAGCUAGCAUAGUAUUUAGUUA,1.3 ± 0.052,0.0406 ± 0.0091

Sequence,pre-steady-state target cleavage rate [1],pre-steady-state target cleavage rate [2]
UCCUCCUACAGGUUGCAAAGUAUUUAGUUA,1.29 ± 0.06,0.0159 ± 0.0033
UGGACCUACAGCUUGAUAGUAUUUAGUUA,1.03 ± 0.096,0.0103 ± 0.003
UCCUGGAUGUGCUUGCAUUGUAUUUAGUAA,0.0234 ± 0.0059,0.00578 ± 0.0023
UCCUCCUACACCUUGCAAAGUAUUUAGUUA,0.831 ± 0.043,0.0328 ± 0.0065
UGGUGCUACAGCUUGCAUAGUAUUUAGUUA,0.988 ± 0.079,0.0764 ± 0.017
AGGACCUACAGCUUGCUUAGUAUUUAGUUA,1.43 ± 0.071,0.066 ± 0.015
UCCACGAUCAGCUUGCAUAGUAUUUAGUUA,1.55 ± 0.058,0.0711 ± 0.013
UCCUGCAUGAGCUUGCAUAGUAUUUAGUUA,0.92 ± 0.051,0.0506 ± 0.01
AGGACGAUCAGCUUGCAUAGUAUUUAGUAA,1.02 ± 0.12,0.0692 ± 0.015
AGGACCUACAGGAAGCAUAGUAUUUACAAA,0.32 ± 0.064,
UCCUGCACAGCUUGCAUAGUAUUUAGUUA,1.34 ± 0.073,0.0804 ± 0.018
AGGUACCUACAGCUUGCAUAGUAUUUAGUUA,1.35 ± 0.21,0.481 ± 0.15
UCCUGGUACAGCUUGCAUAGUAUUUGGUUA,0.449 ± 0.037,0.0417 ± 0.0074
UCCUGCUUCAGCAUGCAUAGUAUUUAGUUA,1.32 ± 0.078,0.0171 ± 0.0036
UCCAGGUACAGCUUGCAUAGUAUUUAGUUA,1.09 ± 0.04,0.0764 ± 0.011
AGGACCUACAGCUUGGAUAGUAUUAAGUUA,0.722 ± 0.072,0.0226 ± 0.004
UCCUGGAUGAGCUAGCAUAGUAUUUAGUUA,0.617 ± 0.05,0.0107 ± 0.0036
UGGACGUAGAGCUUGCAUAGUAUUUAGUUA,1.29 ± 0.083,0.043 ± 0.0093
UCCUGGAACAGCUUGCAAUGUAUUUAGUAA,0.146 ± 0.018,0.00598 ± 0.003
UGGUGGUACAGCUUGCAUAGUAUUUAGUUA,1.3 ± 0.046,0.0711 ± 0.012

# Source: the supplement of paper PMC10338343
